Assay outcomes as filed in PubChem BioAssay.
NPC1 promoter act = NPC1 promoter activation. AID 485313. 2.4% of 320,000 active. Huh7 NPC1 promoter luciferase reporter, 24 h. Potency, µM (doses to about 9.22 µM), for the others: top-dose activation, most hits filed as activators; also: % of control where 0% means no effect; nearly all actives have a fitted effect of over 60% in size
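Stably transfected Huh7 (NPC1 promoter→luciferase), 1500 cells/well in Opti-MEM + 10% FBS, 2 h settle, then compound 24 h at 37 °C. Luminescence after 10 min with Amplite reagent.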
Rab9 promoter act = Rab9 promoter activation. 2.8% of 320,000 active. AID 485297. Potency, µM (titrated, usually from 9.22 µM), without a hit: top-dose activation, negative = inhibition, hits mostly activators. Huh7 Rab9 promoter-luciferase reporter, luminescence, 24 h; also: % of control where 0% means no effect; nearly all actives have a fitted effect of over 60% in size
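Using Huh7 cells stably transfected with Rab9 promoter–luciferase, compounds were incubated 24 h at 37 °C, 5% CO2; luciferase luminescence was read 10 min after reagent addition.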
KinaseGlo FLuc = Kinase-Glo luciferase inhibition (counter-screen); 0.28% of 200,000 active; AID 1379; Potency, µM (doses to about 38.3 µM), without a hit: at the highest dose activity change, negative = inhibition, usual class: inhibitors; Q27757; Kinase-Glo luciferase, ATP luminescence, 8 min; also: % is scaled to controls: 0 for no effect and ±100 for the full control effect; nearly all actives have a fitted effect of over 60% in size
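Substrate mix (final 50 mM imidazole pH 7.2, 50 mM KCl, 7 mM MgCl2, 10 uM ATP, 0.01% Tween 20, 0.05% BSA) plus pin-tool compound, then Kinase-Glo detection mix; 8 min ambient, luminescence read.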
FLuc counter = firefly luciferase modulation, counter-screen for miR-21 project | 6.9% of 360,000 active | purified FLuc, Km substrates, luminescence inhibition | Potency, µM (top dose mostly 57.5 µM), inactives show top-dose activity change, negative = inhibition, hits mostly inhibitors | P08659 | AID 588342;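 also: plate controls were vehicle for no effect and reference inhibitor for full effect; nearly all actives have a fitted effect of over 55% in size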
Target sequence (P08659 whole entry, looked up): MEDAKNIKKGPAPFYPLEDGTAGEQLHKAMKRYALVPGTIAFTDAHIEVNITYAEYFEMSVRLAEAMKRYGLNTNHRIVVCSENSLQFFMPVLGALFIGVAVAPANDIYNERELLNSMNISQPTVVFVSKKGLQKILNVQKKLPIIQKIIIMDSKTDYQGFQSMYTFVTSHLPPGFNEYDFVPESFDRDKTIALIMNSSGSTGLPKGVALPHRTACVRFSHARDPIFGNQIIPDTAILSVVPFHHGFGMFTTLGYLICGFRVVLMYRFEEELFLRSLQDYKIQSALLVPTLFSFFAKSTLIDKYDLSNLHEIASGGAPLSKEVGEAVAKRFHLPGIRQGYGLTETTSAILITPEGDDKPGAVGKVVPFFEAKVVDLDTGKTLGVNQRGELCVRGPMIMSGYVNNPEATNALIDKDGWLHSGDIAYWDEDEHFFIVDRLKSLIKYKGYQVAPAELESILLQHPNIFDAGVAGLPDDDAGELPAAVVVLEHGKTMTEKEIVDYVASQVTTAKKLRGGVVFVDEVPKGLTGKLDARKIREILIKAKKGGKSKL
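Purified P. pyralis luciferase (10nM final) with 10uM D-luciferin and 10uM ATP (Km levels) in 50mM Tris acetate pH 7.5, 10mM Mg acetate, 0.01% Tween-20, 0.05% BSA; qHTS 6-point titration, ~60 µM downward; luminescence read.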
SMN2 splice enh = enhancers of SMN2 splice variant expression; HEK293 SMN2-luciferase splicing reporter, luminescence, 30-36 h; Potency, µM (doses to about 46.1 µM), without a hit: top-dose activity change, positive = activation, hits mostly activators; 2.8% of 210,000 active; also: % of control where 0% means no effect; nearly all actives have a fitted effect of over 55% in size
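HEK293 cells carry an SMN2 […]–luciferase reporter in which exon 7 inclusion puts luciferase in frame. Cells were plated 10-12 h before compound addition, then incubated 30-36 h at 37C. ONE-Glo luminescence was read; sodium butyrate at 4.5 mM final served as control.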
ELG1 genotox = inducers of genotoxicity in HEK293T ELG1-luciferase cells; AID 504466; 1.3% of 330,000 active; Potency, µM (titrated, usually from 46 µM), for the others: at the top dose activity change, positive = activation, hits mostly activators; HEK293T ELG1-luciferase reporter, luminescence, 16 h; also: % of control where 0% means no effect; nearly all actives have a fitted effect of over 60% in size
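HEK293T cells expressing luciferase-tagged ELG1 were exposed to compound or DMSO vehicle for 16 hr at 37 °C and 5% CO2. Luciferase activity was then measured with ONE-Glo after 30 min at room temperature.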
Numbers without * were called inactive; ? = inconclusive; nt = no result shown; [ ] = another dose, or the depositor's remark. Rows were chosen to be rich in hits. Some 7.5% of all compounds tested hit in one or more screens of this group. Calls follow the shape of the dose curve; as a rule, active = well fitted curve in the direction sought with a large enough effect; inconclusive = small, poorly fitted or top-dose-only effect, or another doubt; inactive = no such curve, though single readings can be large; an effect the other way counts as inactive or inconclusive. Potency is read from the fitted curve at half-maximal effect.

SMILES | NPC1 promoter act | Rab9 promoter act | KinaseGlo FLuc | FLuc counter | SMN2 splice enh | ELG1 genotox
CC(=O)Nc1ccc(S(=O)(=O)NC(C)C(=O)NCC(c2ccco2)N2CCCCC2)cc1 (stereo not drawn) | 0% | -4% | nt | 6% | nt | 2%
COc1cccc(CNC(=O)c2ccc(-n3c(C)cc4c3CCCC4)cc2)c1 | nt | nt | nt | -3% | nt | nt
Cc1cc(C)c(NC(=O)Cn2c(=O)n(CC3CCCO3)c(=O)c3ccccc32)c(C)c1 (stereo not drawn) | nt | nt | nt | 1% | -4% | nt
N#Cc1c(Cl)nsc1NN | -4% | -3% | -2% | -24% | -18% | -4%
CCCOC(=O)C(C)n1nnc2sc(-c3ccccc3)cc2c1=O (stereo not drawn) | nt | nt | nt | ? | -7% | nt
CCC(CC)C(=O)Nc1nnc(S(=O)(=O)N(C)c2cc(C)cc(C)c2)s1 | nt | nt | nt | -13% | nt | nt
Cc1cccc(/C(N)=N/OC(=O)c2ccc(Cl)cc2Cl)c1 | 0.13µM* | 0.32µM* | ? | 0.48µM* | 5µM* | ?
O=C(NCc1ccccc1Cl)C1CCCN(c2nc3ccsc3c(=O)s2)C1 (stereo not drawn) | -4% | -7% | -5% | -2% | -2% | 9%
CCOc1ccc(NC(=O)Cn2c(=O)n(CCc3ccccc3)c(=O)c3c4c(sc32)CN(C(C)=O)CC4)cc1 | nt | nt | nt | 0% | 2% | nt
COc1cccc(-c2nnn(CC(C)=O)n2)c1 | 2.8µM* | 2.5µM* | -7% | 6.7µM* | 13µM* | ?
COc1ccc(NC(C)=O)cc1S(=O)(=O)Nc1ccccc1C(=O)NCCc1ccccc1 | 2.2µM* | 2µM* | nt | 17µM* | nt | ?
CCOc1ccccc1NC(=O)C1CCN(S(=O)(=O)c2ccc3c(c2)CCCN3C(C)=O)CC1 | nt | nt | nt | 1% | nt | nt
O=C(NCc1ccccn1)c1cc(-c2ccc(-c3ccccc3)cc2)nc2ccccc12 | 2.2µM* | 3.5µM* | nt | 0.38µM* | nt | -8%
Cc1cc(NC(=O)c2cccc3ccccc23)cc(C)c1OCC(=O)N1CCOCC1 | -1% | -5% | 6% | ? | -13% | -9%
COc1ccc(C(=O)Nc2cccc(OC(=O)c3ccco3)c2)cc1 | ? | ? | nt | 13µM* | nt | 4.6µM*
CCCCC(=O)Nc1cccc(NC(=O)c2cccc(Br)c2)c1 | -7% | -13% | -1% | -17% | 10% | -13%
COc1ccc(C2CC3(CC(C)(C)NC(SC)=N3)Oc3cc(O)cc(C)c32)cc1 (stereo not drawn) | 1% | -11% | -2% | -1% | -22% | -3%
COc1ccccc1CNc1nc(-c2ccco2)nn1C(=O)c1ccccc1[N+](=O)[O-] | nt | nt | nt | 0% | nt | nt
Cc1nc2nc(COc3ccccc3)[nH]n2c(=O)c1Cl | 7% | 7% | -10% | 19µM* | 16% | 2%
O=C(Nc1c(Cl)cccc1Cl)c1cc(-c2cccc(O)c2)on1 | nt | nt | nt | 24µM* | ? | nt
COc1cc(-c2noc(-c3ccc(NCc4ccccc4)c([N+](=O)[O-])c3)n2)cc(OC)c1OC | nt | nt | nt | 15µM* | nt | nt
COc1ccccc1-c1cc(C(=O)Nc2ccccc2C(F)(F)F)no1 | nt | nt | nt | 0% | -7% | nt
CNC(=O)c1ccsc1NC(=O)c1ccc2c(c1)CCCC2 | -3% | 12% | -15% | 0.95µM* | 11µM* | 17%
CCC1CCCCN1C(=O)Cn1c(=O)n(CCCC(=O)NCc2ccco2)c(=O)c2sccc21 (stereo not drawn) | 0% | -1% | nt | 1% | nt | -3%
CCCOc1ccc(NC(=O)C2CC(=O)N/C(=N/N=C(\C)CCc3ccc4c(c3)OCO4)S2)cc1 (stereo not drawn) | 0% | -5% | 0% | -1% | -1% | -1%
SMILES | NPC1 promoter act | Rab9 promoter act | KinaseGlo FLuc | FLuc counter | SMN2 splice enh | ELG1 genotox
O=C1N/C(=N\N=C\c2cccs2)SC1Cc1cccc(Cl)c1 (stereo not drawn) | -17% | -10% | 6% | -4% | -51% | 0%
CCN(CC)c1ccc(/C=C2\C(=O)c3ccc(C(=O)O)cc3C2=O)cc1 | 1% | -5% | -24% | 0.38µM* | -9% | ?
Cn1c(=O)c(=O)n(C)c2cc(N3CCCC3)c(NC(=O)c3ccc(C(C)(C)C)cc3)cc21 | nt | nt | nt | -10% | -5% | nt
Cc1cccc(NC(=S)N/N=C/c2cccc(O)c2)c1C | -26% | -31% | nt | ? | nt | -4%
Cc1cccc(NC(=S)NC(=O)c2oc3ccccc3c2C)n1 | 1.3µM* | 1.4µM* | nt | ? | nt | ?
COc1ccc(NC(=O)c2ccccc2NS(C)(=O)=O)cc1OC | -5% | -5% | -1% | 17µM* | -4% | -3%
Nc1nc(-c2ccc3c(c2)CCCC3)cs1 | 2.2µM* | 2.8µM* | -17% | 2.1µM* | 11µM* | ?
Cc1ccc(C(=O)Cc2cc3ccccc3oc2=O)c(C)c1 | 1.4µM* | 0.79µM* | nt | 3µM* | nt | ?
CC1(C)CC(=O)c2sc(N3CCCCC3)nc2C1 | ? | ? | -8% | ? | -8% | ?
O=C(NCCN1CCOCC1)c1cccc(NS(=O)(=O)c2ccc(Br)cc2)c1 | 2% | 1% | nt | 5% | nt | -2%
S=C(Nc1ccc(Br)cc1)NC1CCCC1 | 26% | ? | -1% | 12µM* | 11µM* | 12%
Cc1c(Cl)cccc1-n1nnc(-c2nc(-c3ccc4c(c3)OCO4)no2)c1C | nt | nt | nt | 3µM* | nt | nt
COc1ccc(N2CCN(C(=O)CN3C(=O)COc4ccc(S(=O)(=O)N5CCC(C)CC5)cc43)CC2)cc1 | nt | nt | nt | -2% | 7% | nt
Cc1ccc(/C=N/NC(=O)c2nnn(-c3nonc3N)c2-c2cccs2)cc1 | -2% | 1% | nt | 9.5µM* | nt | 0%
Cc1cccnc1NC(=O)CNC(=O)c1cccs1 | -3% | -5% | nt | 1% | nt | 0%
O=[N+]([O-])c1cccc(/C=N/Nc2nnc(-c3ccccc3)c(-c3ccccc3)n2)c1 | 0% | 0% | 0% | 0% | -7% | -2%
Cn1ncc(Cl)c1C(=O)Nc1nc2ccc(Cl)cc2s1 | 3.2µM* | ? | -18% | 2.1µM* | 3.5µM* | ?
Cc1nc(N=C(N)N)nc2ccccc12 | -11% | -21% | 0% | 1% | -25% | -4%
CCOC(=O)c1ccc(NCCc2ccc(OC)c(OC)c2)c(N)c1 | -3% | 3% | nt | -19% | nt | -2%
Cc1ccc(/C=N/NC(=O)c2cccnc2)s1 | 13% | 12% | nt | ? | nt | 12%
CCn1nc(C)c(/C=N/NC(=O)Cn2nccc2C)c1C | 27% | 25% | -4% | ? | 20% | ?
CCc1c(C)nc2cc(-c3ccc(Cl)cc3)[nH]n2c1=O | 4µM* | ? | nt | 8.5µM* | nt | ?
COCCn1c(SCC(=O)c2cc(C)n(C)c2C)nc2ccccc2c1=O | 16% | 24% | -1% | ? | 18% | 1%
Cc1ccc(NC2=Nc3ccccc3CC2)cc1 | 0.4µM* | 0.4µM* | -14% | 1.9µM* | 12% | 0.73µM*
Nc1ncnc2c1ncn2[C@@H]1O[C@H](COP(=O)(O)OP(=O)(O)OP(=O)(O)OP(=O)(O)OC[C@@H]2O[C@H](n3cnc4c(N)ncnc43)[C@@H](O)[C@@H]2O)[C@H](O)[C@H]1O | nt | nt | 4.5µM* | nt | 2% | nt
Cc1ccc(C(=O)Nc2ccc3nc(C)sc3c2)s1 | 2.2µM* | 1.8µM* | -5% | 6.7µM* | 13µM* | ?
CCN(Cc1ccccc1)C(=O)c1cc2ccc3cccnc3c2[nH]1 | nt | nt | nt | 9.5µM* | nt | nt
Cc1ccc(OCC(=O)O/N=C(\N)c2ccncc2)cc1C | 17% | ? | nt | ? | nt | 18%
